The structures appear in SMILES notation. Results filed as inconclusive are left out. A call without a number means that no potency is given here. The source made the active and inactive calls. Unless noted, calls follow the shape of the full dose curve.

Experimental findings from PubChem BioAssay (NCATS) are described below.
Potency is read from the fitted curve at half-maximal effect.

System in one assay: not listed separately
Put plainly: qHTS for Inhibitors of the Functional Ribonucleoprotein Complex (vRNP) of Lymphocytic Choriomeningitis Arenaviruses (LCMV): Viability assay - alamar blue signal for LCMV Primary Screen (AID 1347085; calls by dose curve; tested in HEK293 reporter line; also: nearly all actives have a fitted effect of over 80% in size). Conditions: alamar blue viability counter-screen, LCMV vRNP screen cells; series mostly up to 57.5 µM.
With `N#Cc1ccc(NC(=O)Nc2ccccc2Br)c2n[nH]nc12`, the Potency result was “inactive”.
The same measure, in the same setting: next, `CCCCCCCCCCCCCC(=O)N[C@H](CO)[C@H](O)c1ccc([N+](=O)[O-])cc1`: “inactive”; `O=C(O)CCc1ccc(NCc2cccc(Oc3ccccc3)c2)cc1`: “inactive”; `OC[C@H](Cc1ccccc1)Nc1nc(Oc2ccc3c(c2)CCC3)nc2c1ncn2Cc1ccc(-c2ccccc2)cc1`: “inactive”.
`O=C(O)c1ccccc1O`: the Potency result is “inactive”.
Same read-out and setting: the value for `CCCCc1ccc(NS(=O)(=O)c2ccc(C)c(C(=O)N3CCN(c4cccc(C)c4C)CC3)c2)cc1` was “inactive”; that for `CS(=O)(=O)c1cccc(CNc2nc(Nc3ccc4c(c3)CCC(=O)N4)ncc2C(F)(F)F)c1` was “inactive”; that for `O=C1[C@H](Cc2ccc(O)cc2)N2C(=O)CCN(C(=O)NCc3ccccc3)[C@H]2CN1Cc1cccc2ccccc12` was 24300 nM (active).
Regarding `CC(=O)Nc1ccc(O)cc1`, the Potency result was “inactive”.
Still for that read-out and setting: next, `N#Cc1c(O)c2c(-c3ccc(-c4ccccc4O)cc3)csc2[nH]c1=O`: “inactive”.
As to `C[C@]12CC[C@H](O)CC1=CC[C@@H]1[C@H]2CC[C@]2(C)C(c3cccnc3)=CC[C@H]12`, the Potency result is “inactive”.
The same measure, in the same setting: the value for `Cc1cc(C=c2sc3nc4ccccc4n3c2=O)c(C)n1-c1ccccc1` was “inactive”; that for `O=C(O)CCC1CCC(c2cc(F)ccc2F)(S(=O)(=O)c2ccc(Cl)cc2)CC1` (stereo not drawn) was “inactive”; that for `CN1Cc2cc(C(=O)N3CCC(C4CCNCC4)CC3)ccc2N[C@@H](CC(=O)O)C1=O` was “inactive”.
On the same count and under the same terms, next, `CCOC(=O)c1cccnc1`: “inactive”; `O=c1cc(CN2CCOCC2)occ1OCCCCCSc1ccnc2cc(C(F)(F)F)ccc12`: 273 nM (active); `C1Cc2[nH]nc(-c3nn[nH]n3)c2C1`: “inactive”.
Still for that read-out and setting: next, `CC(C)NC(C)Cc1ccc(I)cc1` (stereo not drawn): “inactive”; `C[C@]12CCC3C(CC[C@H]4C[C@H](O)CC[C@]34C)C1CC[C@@H]2C(=O)CO` (stereo partly drawn): “inactive”.
`CCOC(=O)[C@@H](N)CCC(=O)N[C@@H](CSCc1ccccc1)C(=O)N[C@@H](C(=O)OCC)c1ccccc1`: the Potency result is “inactive”.
On the same count and under the same terms, the value for `O=C(O)CC[N+](=O)[O-]` was “inactive”.
Still for that read-out and setting: next, `Cc1cn2c(-c3cn[nH]c3)cnc2c(Nc2ccc(C(=O)N3CCNCC3)cc2F)n1`: 1930 nM (active); `CNc1nccc(-c2cccnc2Oc2cc(C(=O)Nc3cccc(C(F)(F)F)c3)ccc2C)n1`: “inactive”; `CN(C)CC/C=C1/c2ccccc2COc2ccc(CC(=O)O)cc21`: “inactive”.
The same measure, in the same setting: next, `Cc1ccc(C(=O)Nc2cccc(C(F)(F)F)c2)cc1-c1ccc2nc(NCCN3CCOCC3)ncc2c1`: 19300 nM (active); `NC(=O)c1ccc(I)c([N+](=O)[O-])c1`: “inactive”; `O=C(C=Cc1cccnc1)NCCCCC1CCN(C(=O)c2ccccc2)CC1`: 38.5 nM (active).
`c1ccc(C2(c3ccccc3)CC2C2=NCCN2)cc1` (stereo not drawn): the Potency entry was “inactive”.
As to `COc1cccc2nc(-c3cccs3)nc(NN3C(=O)C=C(C)C3=O)c12`, the Potency is 6110 nM (active).
Same read-out and setting: the value for `CCCN(CCC)C1CCc2ccc(O)cc2C1` (stereo not drawn) was “inactive”; that for `C=CCn1c(=O)c2cnc(Nc3ccc(N4CCN(C)CC4)cc3)nc2n1-c1cccc(C(C)(C)O)n1` was 611 nM (active).
Take `NCCc1c[nH]c2ccc(O)cc12`: the Potency result was “inactive”.
The same measure, in the same setting: next, `CC(=O)Nc1ccc([C@H](C)C(=O)Nc2ncc(C(C)C)s2)cc1`: 611 nM (active).
Still for that read-out and setting: the value for `CCCCCCCCCCC(CO)CCCCCCCC` (stereo not drawn) was “inactive”; that for `CCC(=O)N[C@H]1CC[C@H](C(=O)N(C)c2ccc(-c3nc4ccccc4o3)cc2)C1` was 2170 nM (active).
Same read-out and setting: next, `NC(=O)c1c(OCc2c(F)cc(Br)cc2F)nsc1NC(=O)NCCCCN1CCCC1`: “inactive”; `COc1ncnc(NS(=O)(=O)c2ccc(N)cc2)c1OC`: “inactive”.
For the molecule `O=C(C=Cc1c(C(=O)O)[nH]c2cc(Cl)cc(Cl)c12)Nc1ccccc1`, the Potency entry was “inactive”.
Same read-out and setting: next, `COc1cc2nc(-c3ccc(N4CCN(C)CC4)cc3)nc(NCCN3CCOCC3)c2cc1OC`: 968 nM (active).

For the next assay, the target named is Nucleoprotein (Lymphocytic choriomeningitis virus (strain Armstrong)) (UniProt P09992). Put plainly: qHTS for Inhibitors of the Functional Ribonucleoprotein Complex (vRNP) of Lymphocytic Choriomeningitis Arenaviruses (LCMV): LCMV Primary Screen - GLuc reporter signal (AID 1347086). Also: nearly all actives have a fitted effect of over 70% in size. Conditions: LCMV minigenome vRNP cell assay, Gaussia luciferase reporter; series mostly up to 57.5 µM. (In qHTS, concentration-response curves come from the screen itself.)
Nucleoprotein (Lymphocytic choriomeningitis virus (strain Armstrong)), sequence (P09992 whole entry, looked up): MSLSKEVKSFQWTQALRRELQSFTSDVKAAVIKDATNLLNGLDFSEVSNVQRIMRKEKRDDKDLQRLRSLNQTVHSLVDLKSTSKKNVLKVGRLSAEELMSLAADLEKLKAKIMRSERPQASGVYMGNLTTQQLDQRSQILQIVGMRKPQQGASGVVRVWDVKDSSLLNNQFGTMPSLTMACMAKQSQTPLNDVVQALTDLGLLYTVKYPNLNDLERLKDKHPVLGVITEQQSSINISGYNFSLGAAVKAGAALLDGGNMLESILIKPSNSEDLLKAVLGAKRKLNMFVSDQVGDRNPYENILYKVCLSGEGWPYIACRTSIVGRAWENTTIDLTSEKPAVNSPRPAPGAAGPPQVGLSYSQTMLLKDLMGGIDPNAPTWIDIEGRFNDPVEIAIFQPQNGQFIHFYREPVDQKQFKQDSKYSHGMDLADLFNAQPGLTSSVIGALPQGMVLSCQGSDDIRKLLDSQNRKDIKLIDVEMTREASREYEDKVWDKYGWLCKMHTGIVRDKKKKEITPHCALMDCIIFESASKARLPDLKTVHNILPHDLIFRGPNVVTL
With `N#Cc1ccc(NC(=O)Nc2ccccc2Br)c2n[nH]nc12`, the Potency result is “inactive”.
Same read-out and setting: the value for `CCCCCCCCCCCCCC(=O)N[C@H](CO)[C@H](O)c1ccc([N+](=O)[O-])cc1` was “inactive”; that for `O=C(O)CCc1ccc(NCc2cccc(Oc3ccccc3)c2)cc1` was “inactive”; that for `OC[C@H](Cc1ccccc1)Nc1nc(Oc2ccc3c(c2)CCC3)nc2c1ncn2Cc1ccc(-c2ccccc2)cc1` was “inactive”.
Still for that read-out and setting: the value for `O=C(O)c1ccccc1O` was “inactive”; that for `CCCCc1ccc(NS(=O)(=O)c2ccc(C)c(C(=O)N3CCN(c4cccc(C)c4C)CC3)c2)cc1` was “inactive”.
Same read-out and setting: the value for `CS(=O)(=O)c1cccc(CNc2nc(Nc3ccc4c(c3)CCC(=O)N4)ncc2C(F)(F)F)c1` was “inactive”; that for `O=C1[C@H](Cc2ccc(O)cc2)N2C(=O)CCN(C(=O)NCc3ccccc3)[C@H]2CN1Cc1cccc2ccccc12` was 19300 nM (active); that for `CC(=O)Nc1ccc(O)cc1` was “inactive”.
For `N#Cc1c(O)c2c(-c3ccc(-c4ccccc4O)cc3)csc2[nH]c1=O`, the Potency entry was “inactive”.
In the case of `C[C@]12CC[C@H](O)CC1=CC[C@@H]1[C@H]2CC[C@]2(C)C(c3cccnc3)=CC[C@H]12`, the Potency result is “inactive”.
The same measure, in the same setting: the value for `Cc1cc(C=c2sc3nc4ccccc4n3c2=O)c(C)n1-c1ccccc1` was “inactive”; that for `O=C(O)CCC1CCC(c2cc(F)ccc2F)(S(=O)(=O)c2ccc(Cl)cc2)CC1` (stereo not drawn) was “inactive”.
As to `CN1Cc2cc(C(=O)N3CCC(C4CCNCC4)CC3)ccc2N[C@@H](CC(=O)O)C1=O`, the Potency entry was “inactive”.
Still for that read-out and setting: the value for `CCOC(=O)c1cccnc1` was “inactive”; that for `O=c1cc(CN2CCOCC2)occ1OCCCCCSc1ccnc2cc(C(F)(F)F)ccc12` was 1220 nM (active); that for `C1Cc2[nH]nc(-c3nn[nH]n3)c2C1` was “inactive”.
Same read-out and setting: the value for `CC(C)NC(C)Cc1ccc(I)cc1` (stereo not drawn) was “inactive”.
Turning to `C[C@]12CCC3C(CC[C@H]4C[C@H](O)CC[C@]34C)C1CC[C@@H]2C(=O)CO` (stereo partly drawn), the Potency result was “inactive”.
Consider `CCOC(=O)[C@@H](N)CCC(=O)N[C@@H](CSCc1ccccc1)C(=O)N[C@@H](C(=O)OCC)c1ccccc1`, for which the Potency entry was “inactive”.
For `O=C(O)CC[N+](=O)[O-]`, the Potency result was “inactive”.
The same measure, in the same setting: next, `Cc1cn2c(-c3cn[nH]c3)cnc2c(Nc2ccc(C(=O)N3CCNCC3)cc2F)n1`: 2730 nM (active); `CNc1nccc(-c2cccnc2Oc2cc(C(=O)Nc3cccc(C(F)(F)F)c3)ccc2C)n1`: “inactive”.
On the same count and under the same terms, next, `CN(C)CC/C=C1/c2ccccc2COc2ccc(CC(=O)O)cc21`: “inactive”; `Cc1ccc(C(=O)Nc2cccc(C(F)(F)F)c2)cc1-c1ccc2nc(NCCN3CCOCC3)ncc2c1`: 12200 nM (active).
On the same count and under the same terms, the value for `NC(=O)c1ccc(I)c([N+](=O)[O-])c1` was “inactive”.
On to `O=C(C=Cc1cccnc1)NCCCCC1CCN(C(=O)c2ccccc2)CC1`, for which the Potency was 38.5 nM (active).
Consider `c1ccc(C2(c3ccccc3)CC2C2=NCCN2)cc1` (stereo not drawn), for which the Potency result is “inactive”.
The same measure, in the same setting: next, `COc1cccc2nc(-c3cccs3)nc(NN3C(=O)C=C(C)C3=O)c12`: 7690 nM (active); `CCCN(CCC)C1CCc2ccc(O)cc2C1` (stereo not drawn): “inactive”; `C=CCn1c(=O)c2cnc(Nc3ccc(N4CCN(C)CC4)cc3)nc2n1-c1cccc(C(C)(C)O)n1`: 968 nM (active).
With `NCCc1c[nH]c2ccc(O)cc12`, the Potency entry is “inactive”.
Still for that read-out and setting: the value for `CC(=O)Nc1ccc([C@H](C)C(=O)Nc2ncc(C(C)C)s2)cc1` was 1090 nM (active); that for `CCCCCCCCCCC(CO)CCCCCCCC` (stereo not drawn) was “inactive”.
Same read-out and setting: next, `CCC(=O)N[C@H]1CC[C@H](C(=O)N(C)c2ccc(-c3nc4ccccc4o3)cc2)C1`: 3430 nM (active).
The same measure, in the same setting: next, `NC(=O)c1c(OCc2c(F)cc(Br)cc2F)nsc1NC(=O)NCCCCN1CCCC1`: “inactive”; `COc1ncnc(NS(=O)(=O)c2ccc(N)cc2)c1OC`: “inactive”.
Consider `O=C(C=Cc1c(C(=O)O)[nH]c2cc(Cl)cc(Cl)c12)Nc1ccccc1`, for which the Potency entry is “inactive”.
Turning to `COc1cc2nc(-c3ccc(N4CCN(C)CC4)cc3)nc(NCCN3CCOCC3)c2cc1OC`, the Potency is 432 nM (active).
